Reference: PubChem BioAssay (EPA / NIEHS)
Records with an inconclusive call do not appear. The source made the active and inactive calls. How the source made its calls: active means hit-call score of the fitted dose curve at least 0.9, where 1 is the maximum; inconclusive means response in the unintended direction; inactive means score below 0.9.

read-out: xenobiotic metabolism (CYP2C9), CYP2C9 (gene 1559); test: CLD_CYP2C9_6hr: CellzDirect (CLD) Gene Expression Assay for xenobiotic metabolism (CYP2C9) at 6 hours (AID 2283664)
Protocol: CLD_6hr is a cell-based, multiplexed-readout assay that uses hepatocyte, a human liver primary cell, with measurements taken at 6 hours after chemical dosing in a 96-well plate.CLD_CYP2C9_6hr is one of 16 assay component(s) measured or calculated from the CLD_6hr assay. It is designed to make measurements of mRNA induction, a form of inducible reporter, as detected with chemiluminescence signals by Quantitative Nuclease Protection Assay (qNPA) technology.Data from the assay component CLD_CYP2C9_6hr was analyzed at the endpoint, CLD_CYP2C9_6hr, in the positive analysis fitting direction relative to DMSO as the negative control and baseline of activity. Using a type of inducible reporter, gain-of-signal activity can be used to understand changes in the reporter gene as they relate to the gene CYP2C9. Furthermore, this assay endpoint can be referred to as a primary readout. To generalize the intended target to other relatable targets, this assay endpoint is annotated to the cyp intended target family, where subfamily is xenobiotic metabolism.
Human hepatocyte cultures were treated daily for two consecutive days with fresh dosing solutions containing appropriate concentrations of the 320 ToxCast chemicals (chemical identities were blinded to CellzDirect and other ToxCast collaborators), vehicle control (0.2% DMSO), and positive control inducers as summarized in Table 1. Due to the large number of treatment groups and chemicals examined, the ToxCast chemicals were divided into two groups (spanning two independent cultures of hepatocytes from separate donor preparations (Hu778: ToxCast plates 1 and 2; Hu776: ToxCast plates 3 and 4). Each preparation of human hepatocyte cultures was treated with respective vehicle control, medium only control, set of six positive controls/reference chemicals for the five hepatic receptor pathways, and a subset of eight of the ToxCast chemicals (indoxacarb, pyrithiobac-sodium, norflurazon, cyhalofop-butyl, methomyl, thiram, acetochlor, and propiconazole). These replicate data, coupled with internal replicates designed within the blinded ToxCast chemical library, provided additional data to evaluate interindividual differences between hepatocyte preparations and their potential impact on chemical profiles.Cell morphology and integrity were evaluated using phase-contrast microscopy as an indicator of hepatocyte cell health (Tyson & Green, 1987). Cultures for each treatment group (i.e., media, vehicle [0.2% DMSO], positive control inducers [multiple concentrations], and the ToxCast chemicals [multiple concentrations]) were observed and cell morphology was assessed relative to vehicle control cultures at each harvest time point (0, 6, 24, or 48 h). […] Images were evaluated at the conclusion of the study to assess changes in cell integrity and account for the effects of chemical exposure on uncharacteristic changes in concentration-dependent gene expression profiles. The results from these determinations of apparent cytotoxicity were annotated (yes/no) alongside the corresponding qNPA data for reference.At the conclusion of each treatment period, hepatocyte cultures (96-well) were washed with 1 volume of HBSS, lysed by addition of 25 ul ArrayPlate lysis buffer (HTG, Tucson, AZ), and 70 ul/well of Denaturation Oil, denatured by incubation at 95C for 10 min, and frozen at approximately -70C until analysis by nuclease protection assay (qNPA) (Roberts et al., 2007). For qNPA analysis, cell lysates were thawed at 50C for approximately 30 min, qNPA probes were added, and samples were incubated at 95C for 10 min to begin the detection process by denaturing the target RNA, dissociating the duplexes and secondary structure hybridization. At the conclusion of the hybridization period, S1 nuclease reagent was added to each sample to digest all nonprotected nucleotides at 50C for 60-90 min. […]

Structure (SMILES)	outcome
C#CCOS(=O)OC1CCCCC1Oc1ccc(C(C)(C)C)cc1 (centres undefined)	inactive
CCCCOC(=O)c1ccccc1C(=O)OCCCC	inactive
C=CCC1=C(C)C(OC(=O)C2C(C=C(C)C)C2(C)C)CC1=O (centres undefined)	inactive
CNC(=S)S	inactive
CCCCC(CC)COC(=O)c1ccccc1C(=O)OCC(CC)CCCC (centres undefined)	inactive
COC(=O)C=C(C)OP(=O)(OC)OC	inactive
CCOC(=O)C(Cl)Cc1cc(-n2nc(C)n(C(F)F)c2=O)c(F)cc1Cl (centres undefined)	inactive
Fc1ccc(Oc2ccnc3cc(Cl)cc(Cl)c23)cc1	inactive
Oc1ccccc1-c1ccccc1	inactive
O=C(O)c1nc(Cl)ccc1Cl	inactive
COC(=O)c1ccccc1C(=O)OC	inactive
COc1nc(C)nc(NC(=O)NS(=O)(=O)c2ccccc2Cl)n1	inactive
CC(C)C1(C)N=C(c2nc3ccccc3cc2C(=O)O)NC1=O (centres undefined)	inactive
CCCN(CCC)c1c([N+](=O)[O-])cc(S(N)(=O)=O)cc1[N+](=O)[O-]	inactive
COc1cnc(OC)n2nc(NS(=O)(=O)c3c(OCC(F)F)cccc3C(F)(F)F)nc12	inactive
COc1nc(C)nc(NC(=O)NS(=O)(=O)c2ccccc2CCC(F)(F)F)n1	inactive
COC(=O)N(OC)c1ccccc1COc1ccn(-c2ccc(Cl)cc2)n1	inactive
COP(=S)(OC)Oc1nc(Cl)c(Cl)cc1Cl	inactive
CCNc1nc(Cl)nc(NCC)n1	inactive
O=C(O)COc1nc(Cl)c(Cl)cc1Cl	inactive
CNC(=O)ON=CC(C)(C)SC	inactive
OC(c1ccc(Cl)cc1)(c1cncnc1)c1ccccc1Cl (centres undefined)	inactive
Cc1cc(Cl)ccc1OCC(=O)O	inactive
COc1nc(NC(C)C)nc(NC(C)C)n1	inactive
